The results in this text go back to PubChem BioAssay (EPA / NIEHS).

The AC50 is the concentration at which the activity in the assay is half-maximal.

Structures are written as SMILES. Inconclusive results are not listed. The source made the active and inactive calls. How the source made its calls: active means hit-call score of the fitted dose curve at least 0.9, where 1 is the maximum; inconclusive means response in the unintended direction; inactive means score below 0.9.

The target of this assay is Sodium channel protein type 1 subunit alpha (Rattus norvegicus) (UniProt P04774). The assay can be described thus: NVS_IC_rNaCh_site2: NovaScreen (NVS) Ion Channel Assay for rat Sodium Channel, Site 2 (NaCh) (AID 2283322).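 Further: hit means loss of radioligand binding signal relative to DMSO so AC50 marks displacement.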 The method in brief: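 Initial duplicate single-point testing at 25 uM, followed by concentration-response runs for actives. Binding of radioligand to rat forebrain membranes quantified after 1 h via filter-based radiodetection.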
Regarding `CO[C@@H]1COCC[C@@H]1N[C@@H]1CC[C@@](C(=O)N2CCc3ncc(C(F)(F)F)cc3C2)(C(C)C)C1`, the AC50 is 9.94 µM (active).
With `CCCCC(CC)COP(=O)(OCC(CC)CCCC)OCC(CC)CCCC` (centres undefined), the molecule was called inactive.
Consider `CN(C)CCCN1c2ccccc2Sc2ccc(Cl)cc21`, for which the AC50 was 1.96 µM (active).
Consider `NC(=Nc1ccccc1)Nc1ccccc1`, for which the result was inactive.
For `COC(=O)[C@H]1[C@H]2C[C@@H]3c4[nH]c5cc(OC)ccc5c4CCN3C[C@H]2C[C@@H](OC(=O)c2cc(OC)c(OC)c(OC)c2)[C@@H]1OC`, the AC50 is 5.49 µM (active).
Regarding `COc1ccc(OC(F)(F)F)cc1CN[C@H]1CCCN[C@H]1c1ccccc1`, the AC50 was 0.623 µM (active).
With `Cc1cc(SC2=C(O)C[C@@](CCc3ccc(N)cc3)(C(C)C)OC2=O)c(C(C)(C)C)cc1CO`, the molecule was classed as inactive.
In the case of `O=C(N[C@@H](c1ccccc1)[C@@H]1CCCCN1)c1cccc(C(F)(F)F)c1Cl`, the AC50 is 1.27 µM (active).
Take `CN(C)C(=O)NC1(c2ccccc2)CCN(CC[C@@]2(c3ccc(F)c(F)c3)CN(C(=O)c3ccccc3)CCO2)CC1`: the AC50 was 6.43 µM (active).
As for `Cn1cnc2c1c(=O)[nH]c(=O)n2C`, the molecule was called inactive.
On to `CCN(CC)CCOc1ccc(C(=C(Cl)c2ccccc2)c2ccccc2)cc1`, for which the AC50 is 1.99 µM (active).
In the case of `CCCCC(CC)COC(=O)CCCCCCCC(=O)OCC(CC)CCCC` (centres undefined), the molecule was called inactive.
For the molecule `O=C1NC(=O)C(c2ccccc2)(c2ccccc2)N1`, the molecule was classed as inactive.
For `CN(C)C(=O)NC1(c2ccccc2)CCN(CCC[C@]2(c3ccc(Cl)c(Cl)c3)CCCN(C(=O)c3ccccc3)C2)CC1`, the AC50 is 0.327 µM (active).
